Compound activity (PubChem BioAssay)
An excerpt weighted towards active compounds, which were near 21% of everything screened.
Pf growth 48h: inhibits P. falciparum growth in the first generation, 48 h. P. falciparum luciferase growth in erythrocytes, 48 h. Potency, µM (highest dose often 28.7 µM), hits mostly inhibitors. hit rate 5.9% among 310,000
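Firefly luciferase activity from engineered P. falciparum reports growth; inhibitors lower the luminescent signal. Cultures contained 2% hematocrit erythrocytes at 0.1% final parasitemia.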
Shiga inhibitor: inhibitors of Shiga toxin in Vero cells. Vero cells, Shiga toxin protein synthesis inhibition reporter. inhibition, % at 38.7 µM. hit rate 9.2% among 290,000. AID 2315; in the data active = inhibition mostly above about 28%, no sharp cut-off; inactive = mostly below about 43%
CHX counter: counter-screen for Shiga toxin inhibitors: cycloheximide protein synthesis inhibition; cell reporter, cycloheximide protein synthesis inhibition counterscreen; max response, %; hit rate 12% among 300,000; AID 2314; in the data active = max response mostly above about 13%, no sharp cut-off; inactive = mostly below about 14%; note: read at 38.3 µM for the half of the compounds with a filed dose
SARS PLP yeast: SARS-CoV PLP inhibition in yeast; Potency, µM (highest dose often 32.9 µM), hits mostly activators; hit rate 0.19% among 330,000; AID 485353; S. cerevisiae expressing SARS-CoV PLpro, growth rescue; calls by dose curve; note: nearly all actives have a fitted effect of over 55% in size
NS1 inh: blocks influenza NS1 protein function; hit rate 0.4% among 270,000; AID 2326; Potency, µM (titrated, usually from 46.1 µM); calls by dose curve; note: actives are rising curves; nearly all actives have a fitted effect of over 50% in size
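S. cerevisiae expressing influenza A NS1, grown in glucose, washed, then diluted 1:100 into pH 6.0 -URA galactose medium with 23 nl compound. Growth recovery read as OD600; NS1-free strain serves as control.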
Pf growth 96h: P. falciparum growth inhibition at 96 hour, primary screen for plastid delayed-death inhibitors | Potency, µM (top dose mostly 28.7 µM), actives largely listed as inhibitors | hit rate 6.9% among 320,000 | AID 504834 | P. falciparum luciferase reporter growth, 96 h
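Two-generation exposure (96 h) targets delayed-death phenotype. Reporter parasites carrying integrated firefly luciferase, in red cells at 2% hematocrit and 0.05% parasitemia final, kept at 37 C, 5% CO2; luminescence loss indicates inhibition.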
Each line names hits and unclear results; the compound was inactive in the other large screens. Unless noted, calls come from the whole dose curve; as a rule, active = well fitted inhibition curve with a large enough effect; inconclusive = small, poorly fitted or top-dose-only effect, or another doubt; inactive = no such curve, though single readings can be large or run the other way.

CNC(=O)COC(=O)c1c2c(nc3ccccc13)CCC2	Pf growth 48h 13µM, Pf growth 96h inconclusive
O=S(=O)(c1ccc(Cl)cc1)N1CCN(C(=S)Nc2ccc(F)c(Cl)c2)CC1	Pf growth 48h 0.66µM
CCc1ccc(NC(=O)c2ccc3c(=O)n4c(nc3c2)CCCCC4)cc1	Pf growth 48h inconclusive, Shiga inhibitor 47.2, CHX counter 36.5
O=C(Nc1ccc(-c2nc3ccccc3o2)cc1)c1ccc(N2C(=O)C3C4C=CC(C4)C3C2=O)cc1 (stereo not given)	Shiga inhibitor 41.7, CHX counter 22.1, Pf growth 96h 1.85µM (no result: Pf growth 48h)
Cc1cc(C)nc(SCC(=O)Nc2nonc2N)n1	none
CC(C)(C)n1ncc2c(=O)n(Cc3c(F)cccc3Cl)cnc21	Pf growth 48h inconclusive, CHX counter 16, Pf growth 96h inconclusive
CN(C)S(=O)(=O)c1cccc(NC(=O)COc2ccccc2C(=O)NCc2ccccc2)c1	Pf growth 48h inconclusive, Pf growth 96h inconclusive (no result: Shiga inhibitor, CHX counter, NS1 inh)
CC(=O)Nc1ccc(OC(=O)c2ccccc2N)cc1	CHX counter 19
C/C=C(\C)CN1CCC(n2nccc2NC(=O)c2ccc(OC)cc2)CC1	NS1 inh inconclusive, Pf growth 96h inconclusive
CSc1ccc(CN2CCC(Cc3ccccc3)CC2)cc1	none
C=CCSc1ncnc2c1oc1nc3c(cc12)COC(C)(C)C3	CHX counter 15
COC(=O)c1ccc(COC(=O)c2cccnc2Cl)cc1	CHX counter 37.2
COc1ccc(NC(=O)CNS(=O)(=O)c2ccc(Cl)cc2)cc1	CHX counter 16
Cc1cccc(NC(=S)N2CCN(S(=O)(=O)c3ccc(F)cc3)CC2)c1	Pf growth 48h 2.1µM, Pf growth 96h inconclusive
COc1ccc2[nH]c(C(=O)N/N=C/c3ccc(O)cc3O)cc2c1	Pf growth 48h 6.57µM, SARS PLP yeast inconclusive, Pf growth 96h inconclusive
CCCCOCCCN1CC(=O)N2[C@@H](Cc3c([nH]c4ccccc34)C2(C)C)C1=O	Pf growth 48h inconclusive, Pf growth 96h 9.3µM
O=S(=O)(Nc1ccc2c(c1)oc1ccccc12)N1CCCC1	CHX counter 19.9
COc1ccc(/C=C/C(=O)Nc2cc(C)nn2-c2nc3ccccc3[nH]2)cc1	Pf growth 48h inconclusive, Pf growth 96h inconclusive
COc1ccc(OCc2cc(C(=O)N3CCOCC3)no2)c(Cl)c1	Shiga inhibitor 91, CHX counter 43
Cc1sc2ncnc(N3CCC(C(=O)Nc4ccc(S(N)(=O)=O)cc4)CC3)c2c1C	Pf growth 48h inconclusive, Pf growth 96h inconclusive (no result: Shiga inhibitor, CHX counter, NS1 inh)
COc1cnc(-c2ccccn2)nc1Oc1ccc(Cl)cc1	Pf growth 48h 0.37µM, Pf growth 96h 5.2µM
CC1=C(C(=O)N2CCCC(C(=O)c3cccc(C(F)(F)F)c3)C2)OCCO1 (stereo not given)	Pf growth 48h inconclusive, Pf growth 96h 13µM
O=C(Cc1cccs1)NNC(=S)NCc1ccc(Cl)cc1	none
Cc1cccc(C)c1NC(=O)c1cccc(N2C(=O)C3CCC(C)CC3C2=O)c1 (stereo not given)	Pf growth 96h inconclusive
CC(C)(C)n1nnnc1C(c1ccc(C(F)(F)F)cc1)N(Cc1ccccc1)Cc1ccco1 (stereo not given)	Pf growth 48h inconclusive
O=C(COc1ccc(Cl)cc1)Nc1ccc2oc(-c3ccncc3)nc2c1	Pf growth 48h inconclusive (no result: Pf growth 96h)
COc1cc(Cl)ccc1OCc1cc(C(=O)N2CCCCCCC2)no1	Shiga inhibitor 84, CHX counter 43
CCOc1ccc2oc(C(=O)N3CC(C)OC(C)C3)c(C)c2c1 (stereo not given)	Pf growth 48h inconclusive, CHX counter 24.0, Pf growth 96h 7.38µM
CCOC(=O)c1ccc(NC(=O)c2nc[nH]c2C(=O)N[C@@H](CC(C)C)C(=O)OCc2ccccc2)cc1	Pf growth 48h inconclusive
O=C(N/N=C/c1c[nH]c2ccccc12)c1ccccc1	Shiga inhibitor 127.7, CHX counter 46.8
O=C(Nc1ccc(Cl)cc1)N1CCN(c2ccc3nnc(-c4ccc(F)cc4)n3n2)CC1	Pf growth 48h 9.28µM, Pf growth 96h inconclusive
Cc1c(/C(O)=C2/C(=O)C(=O)N(Cc3cccnc3)C2c2cccs2)cnn1-c1ccccc1 (stereo not given)	Shiga inhibitor 168, CHX counter 52, SARS PLP yeast inconclusive (no result: Pf growth 96h)
C=CCC1(C#N)C(SC)=NC2=C(C(=O)CC(C)(C)C2)C1c1ccc(Br)cc1 (stereo not given)	Pf growth 48h 2.9µM, Pf growth 96h inconclusive
CCOc1ccc(-c2noc(CCCC(=O)NC3CCCC3)n2)cc1OC	Pf growth 48h inconclusive
Cc1ccc(CSc2nnc(-c3ccco3)o2)cc1	Shiga inhibitor 107, CHX counter 33 (no result: Pf growth 48h)
CN(C)CCN(CC1CCCN(Cc2ccccc2F)C1)C(=O)c1ccc(Cl)cc1 (stereo not given)	Pf growth 48h inconclusive, Pf growth 96h 13µM
COc1cccc(NC(=O)CN(C)C(=O)c2cccnc2Sc2ccc(C)c(C)c2)c1	Pf growth 48h inconclusive (no result: Shiga inhibitor, CHX counter, SARS PLP yeast, NS1 inh)
COc1cccc(NC(=O)CN2C(=O)NC(c3ccccc3)(c3ccccc3)C2=O)c1	none
COc1ccc(NC(=O)c2ccc(NCCCN3CCOCC3)c([N+](=O)[O-])c2)cc1	Pf growth 48h inconclusive
